# Laboratory results taken from PubChem BioAssay AID1159580 (chemical genetic matrix, 2015).
# “And” between values parts separate entries of the source, which are not always exact repeats. Equal values may be shown once. In all, about 5,500 compounds went through this assay and about 2,000 (36%) were called active. Roughly 18% stayed inconclusive and do not appear here. The list shows a part of the results. A number with no mark means an inactive call. No stated cut-off is given here; in the data, active means normalized growth mostly below about 0.91 (no sharp cut-off); inconclusive means no clear call, values can overlap the other calls; inactive means mostly above about 0.92.
# Test: chemical genetic growth profiling, strain panel (AID 1159580);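 further: tested at 20 µM; growth read once vehicle control cultures reached saturation at 30 °C; 1 = growth at the plate median or of vehicle wells; lower values mean less growth of the strain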
# Conditions: S. cerevisiae deletion strains, growth OD
smiles,measurement,setting,value
CC(=O)OC1CCC2C3CCc4cc(O)ccc4C3CCC12C (stereo not given),normalized growth,"locus YAL021C, strain ccr4, active compounds read low",0.975
same,normalized growth,"locus YAL026C, strain drs2, active compounds read low",0.96
same,normalized growth,"locus YAL030W, strain snc1, active compounds read low",0.984
same,normalized growth,"locus YBL061C, strain skt5, active compounds read low",0.893 (active)
same,normalized growth,"locus YBR009C, strain hhf1, active compounds read low",0.969
same,normalized growth,"locus YBR021W, strain FUR4, active compounds read low",0.934
same,normalized growth,"locus YBR023C, strain chs3, active compounds read low",0.881 (active)
same,normalized growth,"locus YBR171W, strain sec66, active compounds read low",0.996
same,normalized growth,"locus YBR229C, strain ROT2, active compounds read low",1.01
same,normalized growth,"locus YBR231C, strain swc5, active compounds read low",0.966
same,normalized growth,"locus YBR279W, strain paf1, active compounds read low",0.979
same,normalized growth,"locus YCL011C, strain gbp2, active compounds read low",0.929
same,normalized growth,"locus YCL016C, strain dcc1, active compounds read low",0.954
same,normalized growth,"locus YCL029C, strain bik1, active compounds read low",0.99
same,normalized growth,"locus YCL061C, strain MRC1, active compounds read low",0.984
same,normalized growth,"locus YCL069W, strain vba3, active compounds read low",1.02
same,normalized growth,"locus YCR088W, strain abp1, active compounds read low",0.957
same,normalized growth,"locus YDL005C, strain med2, active compounds read low",0.973
same,normalized growth,"locus YDL035C, strain GPR1, active compounds read low",0.973
same,normalized growth,"locus YDL040C, strain nat1, active compounds read low",1.01
same,normalized growth,"locus YDL074C, strain BRE1, active compounds read low",0.827
same,normalized growth,"locus YDL101C, strain DUN1, active compounds read low",0.98
same,normalized growth,"locus YDL134C, strain PPH21, active compounds read low",0.973
same,normalized growth,"locus YDL185W, strain tfp1, active compounds read low",1.02
same,normalized growth,"locus YDL192W, strain arf1, active compounds read low",1.03
same,normalized growth,"locus YDR001C, strain nth1, active compounds read low",0.999
same,normalized growth,"locus YDR069C, strain doa4, active compounds read low",0.957
same,normalized growth,"locus YDR101C, strain arx1, active compounds read low",1
same,normalized growth,"locus YDR137W, strain rgp1, active compounds read low",0.797 (active)
same,normalized growth,"locus YDR150W, strain NUM1, active compounds read low",1.01
same,normalized growth,"locus YDR159W, strain sac3, active compounds read low",0.842 (active)
same,normalized growth,"locus YDR162C, strain NBP2, active compounds read low",1
same,normalized growth,"locus YDR195W, strain ref2",0.746 (active)
same,normalized growth,"locus YDR297W, strain sur2, active compounds read low",0.993
same,normalized growth,"locus YDR318W, strain mcm21, active compounds read low",1
same,normalized growth,"locus YDR334W, strain swr1, active compounds read low",1.01
same,normalized growth,"locus YDR335W, strain msn5, active compounds read low",0.921
same,normalized growth,"locus YDR388W, active compounds read low",0.997
same,normalized growth,"locus YDR392W, strain spt3, active compounds read low",0.608 (active)
same,normalized growth,"locus YDR502C, strain sam2, active compounds read low",0.991
same,normalized growth,"locus YEL003W, strain gim4, active compounds read low",0.993
same,normalized growth,"locus YEL037C, strain rad23, active compounds read low",1
same,normalized growth,"locus YEL061C, strain CIN8 (second series), active compounds read low",0.978
same,normalized growth,"locus YEL061C, strain CIN8, active compounds read low",0.998
same,normalized growth,"locus YER015W, strain faa2, active compounds read low",0.981
same,normalized growth,"locus YER016W, strain bim1, active compounds read low",0.918 (active)
same,normalized growth,"locus YER110C, active compounds read low",0.995
same,normalized growth,"locus YER111C, strain swi4, active compounds read low",0.955
same,normalized growth,"locus YER155C, strain BEM2 (second series), active compounds read low",0.934
same,normalized growth,"locus YER155C, strain BEM2, active compounds read low",0.913 (active)
same,normalized growth,"locus YER167W, strain BCK2, active compounds read low",0.988
same,normalized growth,"locus YFR010W, strain ubp6, active compounds read low",0.963
same,normalized growth,"locus YGL078C, strain dbp3, active compounds read low",1.01
same,normalized growth,"locus YGL086W, strain mad1, active compounds read low",0.979
same,normalized growth,"locus YGL167C, strain pmr1, active compounds read low",0.999
same,normalized growth,"locus YGL173C, strain kem1, active compounds read low",0.991
same,normalized growth,"locus YGL227W, strain vid30, active compounds read low",1.01
same,normalized growth,"locus YGL240W, strain doc1, active compounds read low",0.968
same,normalized growth,"locus YGL248W, strain PDE1, active compounds read low",0.954
same,normalized growth,"locus YGL253W, strain hxk2, active compounds read low",0.96
same,normalized growth,"locus YGR078C, strain PAC10, active compounds read low",0.899
same,normalized growth,"locus YGR135W, strain pre9, active compounds read low",1.03
same,normalized growth,"locus YGR229C, strain SMI1, active compounds read low",0.849
same,normalized growth,"locus YGR252W, strain gcn5, active compounds read low",0.986
same,normalized growth,"locus YHR013C, strain ard1, active compounds read low",0.985
same,normalized growth,"locus YHR027C, strain rpn1, active compounds read low",0.975
same,normalized growth,"locus YHR030C, strain SLT2, active compounds read low",1.01 and 0.911
same,normalized growth,"locus YHR079C, strain IRE1 (second series), active compounds read low",1
same,normalized growth,"locus YHR079C, strain IRE1, active compounds read low",0.938
same,normalized growth,"locus YHR094C, strain hxt1, active compounds read low",1.02
same,normalized growth,"locus YHR129C, strain ARP1, active compounds read low",1
same,normalized growth,"locus YHR142W, strain chs7, active compounds read low",0.903
same,normalized growth,"locus YHR200W, strain rpn10, active compounds read low",1.02
same,normalized growth,"locus YIL066C, strain RNR3, active compounds read low",0.962
same,normalized growth,"locus YIL073C, strain SPO22, active compounds read low",0.957
same,normalized growth,"locus YIL125W, strain kgd1, active compounds read low",1.01
same,normalized growth,"locus YIR030C, strain dcg1, active compounds read low",1.02
same,normalized growth,"locus YJL092W, strain hpr5, active compounds read low",0.986
same,normalized growth,"locus YJL095W, strain BCK1 (second series), active compounds read low",1
same,normalized growth,"locus YJL095W, strain BCK1, active compounds read low",0.892 and 0.899
same,normalized growth,"locus YJL115W, strain asf1, active compounds read low",1.01
same,normalized growth,"locus YJL129C, strain trk1, active compounds read low",0.92
same,normalized growth,"locus YJL134W, strain LCB3, active compounds read low",1.01
same,normalized growth,"locus YJL154C, strain vps35, active compounds read low",0.988
same,normalized growth,"locus YJL164C, strain tpk1, active compounds read low",0.954
same,normalized growth,"locus YJL166W, strain qcr8, active compounds read low",0.974
same,normalized growth,"locus YJL168C, strain set2, active compounds read low",1.01
same,normalized growth,"locus YJL187C, strain SWE1 (second series), active compounds read low",0.944
same,normalized growth,"locus YJR043C, strain POL32, active compounds read low",0.938
same,normalized growth,"locus YJR066W, strain TOR1, active compounds read low",0.905
